Results reported in PubChem BioAssay AID1159580 (chemical genetic matrix, 2015).
Screen size: about 5,500 compounds; about 2,000 (36%) were called active. Inconclusive results (about 18%) are left out. Rule as the data show it: active = normalized growth mostly below about 0.91 (no sharp cut-off); inconclusive = no clear call, values can overlap the other calls; inactive = mostly above about 0.92. Some of the results follow.

Assay: chemical genetic growth profiling, strain panel (AID 1159580);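 also: tested at 20 µM; growth read once vehicle control cultures reached saturation at 30 °C; 1 = growth at the plate median or of vehicle wells; lower values mean less growth of the strain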
Details: S. cerevisiae deletion strains, growth OD
[1] = locus YAL040C, strain CLN3, hits give low values
[2] = locus YCL061C, strain MRC1 (second series), hits give low values
[3] = locus YDR363W, strain ESC2, hits give low values
[4] = locus YER002W, strain NOP16, hits give low values
[5] = locus YMR307W, strain GAS1, hits give low values
[6] = locus YNL153C, strain GIM3, hits give low values
[7] = locus YNL175C, strain NOP13, hits give low values
[8] = locus YNL197C, strain WHI3, hits give low values
[9] = locus YNL224C, strain SQS1, hits give low values
[10] = locus YNL322C, strain KRE1, hits give low values
[11] = locus YOR083W, strain WHI5 (second series), hits give low values
[12] = locus YPL055C, strain LGE1, hits give low values

Measured: normalized growth

C=CC[C@@H]1/C=C(\C)C[C@H](C)C[C@H](OC)[C@H]2O[C@@](O)(C(=O)C(=O)N3CCCC[C@H]3C(=O)O[C@H](/C(C)=C/[C@@H]3CC[C@@H](O)[C@H](OC)C3)[C@H](C)[C@@H](O)CC1=O)[C@H](C)C[C@@H]2OC
active: locus YAL021C, strain ccr4, hits give low values 0.844 | locus YAL026C, strain drs2, hits give low values 0.6 | locus YBL061C, strain skt5, hits give low values 1.09 [resistant] | locus YBR171W, strain sec66, hits give low values 1.14 [resistant] | locus YCL016C, strain dcc1, hits give low values 0.896 | locus YDR069C, strain doa4, hits give low values 0.829 | locus YDR137W, strain rgp1, hits give low values 0.174 | locus YDR195W, strain ref2 0.773 | locus YDR392W, strain spt3, hits give low values 0.55 | locus YER016W, strain bim1, hits give low values 0.909 | locus YER155C, strain BEM2 (second series), hits give low values 0.705 | locus YFR010W, strain ubp6, hits give low values 0.877 | locus YGL173C, strain kem1, hits give low values 0.848 | locus YHR030C, strain SLT2, hits give low values 0.7 | locus YHR079C, strain IRE1, hits give low values 0.719 | locus YJL095W, strain BCK1 (second series), hits give low values 0.91 | locus YJL095W, strain BCK1, hits give low values 0.754 | locus YJL129C, strain trk1, hits give low values 0.845 | locus YJL164C, strain tpk1, hits give low values 0.915 | locus YJR066W, strain TOR1, hits give low values 0.746 | locus YLR113W, strain HOG1, hits give low values 0.66 | locus YLR262C, strain YPT6 (second series), hits give low values 0.137 | locus YLR320W, strain mms22, hits give low values 0.734 | locus YLR342W, strain FKS1, hits give low values 0.0809 | locus YMR125W, strain sto1, hits give low values 0.844 | locus YMR205C, strain PFK2, hits give low values 0.78 | locus YMR231W, strain pep5, hits give low values 0.176 | locus YNL071W, strain lat1, hits give low values 0.746 | locus YNL183C, strain NPR1, hits give low values 0.781 | locus YOR001W, strain rrp6, hits give low values 0.761 | locus YOR106W, strain vam3, hits give low values 0.736 | locus YOR231W, strain MKK1, hits give low values 0.7 | locus YOR270C, strain vph1, hits give low values 0.514 | locus YPL051W, strain arl3, hits give low values 0.67 | locus YPL106C, strain sse1, hits give low values 0.72 | locus YPL256C, strain CLN2, hits give low values 0.695
inactive: locus YAL030W, strain snc1, hits give low values 1.02 | locus YBR009C, strain hhf1, hits give low values 0.946 | locus YBR023C, strain chs3, hits give low values 1 | locus YBR231C, strain swc5, hits give low values 0.988 | locus YBR279W, strain paf1, hits give low values 1.03 | locus YCL011C, strain gbp2, hits give low values 0.988 | locus YCL069W, strain vba3, hits give low values 1.02 | locus YCR088W, strain abp1, hits give low values 0.995 | locus YDL005C, strain med2, hits give low values 1.04 | locus YDL040C, strain nat1, hits give low values 1.02 | locus YDR001C, strain nth1, hits give low values 1.04 | locus YDR159W, strain sac3, hits give low values 0.974 | locus YDR297W, strain sur2, hits give low values 1.03 | locus YDR334W, strain swr1, hits give low values 1.1 | locus YDR335W, strain msn5, hits give low values 0.96 | locus YEL003W, strain gim4, hits give low values 0.99 | locus YEL037C, strain rad23, hits give low values 1.04 | locus YEL061C, strain CIN8 (second series), hits give low values 1 | locus YER015W, strain faa2, hits give low values 1.04 | locus YER111C, strain swi4, hits give low values 1.02 | locus YGL167C, strain pmr1, hits give low values 1.06 | locus YGL227W, strain vid30, hits give low values 1.05 | locus YGL240W, strain doc1, hits give low values 1.06 | locus YGL253W, strain hxk2, hits give low values 0.983 | locus YHR013C, strain ard1, hits give low values 0.912 | locus YHR027C, strain rpn1, hits give low values 1.03 | locus YHR142W, strain chs7, hits give low values 0.881 | locus YJL092W, strain hpr5, hits give low values 1.02 | locus YJL115W, strain asf1, hits give low values 1.05 | locus YJL154C, strain vps35, hits give low values 1.04 | locus YJL166W, strain qcr8, hits give low values 0.982 | locus YJL187C, strain SWE1, hits give low values 1.03 | locus YKL160W, strain elf1, hits give low values 0.956 | locus YKR026C, strain gcn3, hits give low values 1.04 | locus YKR091W, strain srl3, hits give low values 1.04 | locus YLL001W, strain dnm1, hits give low values 0.932 | locus YLL026W, hits give low values 1.02 | locus YLL041C, strain sdh2, hits give low values 1.05 | locus YLR027C, strain aat2, hits give low values 0.976 | locus YLR221C, strain rsa3, hits give low values 0.922 | locus YLR258W, strain gsy2, hits give low values 0.986 | locus YLR357W, strain rsc2, hits give low values 0.949 | locus YLR370C, strain arc18, hits give low values 0.936 | locus YLR384C, strain iki3, hits give low values 1.05 | locus YML120C, strain ndi1, hits give low values 0.965 | locus YMR058W, strain fet3, hits give low values 0.995 | locus YMR129W, hits give low values 1.04 | locus YNL209W, strain ssb2, hits give low values 1.03 | locus YNL248C, strain rpa49, hits give low values 1.03 | locus YNL322C, strain KRE1 (second series), hits give low values 0.962 | locus YNR049C, strain mso1, hits give low values 1.03 | locus YOR070C, strain gyp1, hits give low values 0.944 | locus YOR080W, strain dia2, hits give low values 1.05 | locus YOR083W, strain WHI5, hits give low values 0.931 | locus YOR265W, strain rbl2, hits give low values 1.05 | locus YOR290C, strain snf2, hits give low values 0.894 | locus YPL078C, strain atp4, hits give low values 0.951 | locus YPL240C, strain hsp82, hits give low values 1.03

N[C@@H](Cn1ccc(=O)[nH]c1=O)C(=O)O
inactive: locus YAL013W, strain DEP1, hits give low values 0.988 | [1] 1.06 | [2] 1 | [3] 1 | [4] 0.995 | locus YJR075W, strain HOC1, hits give low values 0.97 | [5] 0.978 | locus YNL128W, strain TEP1, hits give low values 1 | [6] 1.03 | [7] 0.995 | [8] 1 | [9] 1.01 | [10] 0.975 | [11] 1.01 | [12] 0.998

O=C(Cc1ccc(Cl)c(Cl)c1)N1CCCCC1CN1CCCC1 (centres undefined)
inactive: [1] 0.982 | [2] 1 | locus YDR150W, strain NUM1, hits give low values 1.01 | [3] 1.01 | [4] 0.999 | locus YGR078C, strain PAC10, hits give low values 1.01 | locus YGR229C, strain SMI1, hits give low values 1.03 | [5] 0.999 | [6] 1.09 | [7] 1.02 | [8] 1.03 | [9] 0.999 | [10] 1.05 | [11] 1.05 | [12] 1.01
